In PubChem BioAssay AID485344 (National Center for Advancing Translational Sciences (NCATS), 2010):
The whole screen tested about 340,000 compounds, of which about 6,900 (2%) were called active. No stated cut-off is given here; in the data, active means inhibition above about 30%; inactive means below that, where a call was filed. The entries come from a sample that favours actives as a whole.

Each molecule was assayed against D(2) dopamine receptor (Homo sapiens) (UniProt P14416) (assay: HTS Assay for Allosteric Antagonists of the Human D2 Dopamine Receptor: Primary Screen for Antagonists). Settings: HEK293 TREx D2 cells, calcium flux, dopamine EC80; at 10 µM; active compounds read high.
D(2) dopamine receptor (Homo sapiens), sequence (P14416 whole entry, looked up): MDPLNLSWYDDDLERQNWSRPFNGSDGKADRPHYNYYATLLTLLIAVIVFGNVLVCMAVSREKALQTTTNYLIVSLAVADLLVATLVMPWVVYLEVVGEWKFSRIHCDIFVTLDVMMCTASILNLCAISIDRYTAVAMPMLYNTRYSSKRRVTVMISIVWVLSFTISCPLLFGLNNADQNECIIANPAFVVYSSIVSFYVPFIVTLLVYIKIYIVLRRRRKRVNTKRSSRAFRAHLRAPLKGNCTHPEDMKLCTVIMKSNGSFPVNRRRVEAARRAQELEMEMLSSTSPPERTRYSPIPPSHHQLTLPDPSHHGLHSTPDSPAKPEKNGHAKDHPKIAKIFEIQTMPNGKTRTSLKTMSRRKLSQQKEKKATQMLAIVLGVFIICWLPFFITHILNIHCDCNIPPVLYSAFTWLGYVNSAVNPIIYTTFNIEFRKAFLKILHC
Method in brief: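 Inhibition of EC80 dopamine-driven calcium flux, recorded kinetically, defines activity here; cells are a tetracycline-induced HEK293 T-REx line expressing force-coupled D2.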
Further: 0% is about no effect.

inhibition, active:
CCCn1cc(SCC(N)=O)c2ccccc21 31.1%, O=S(=O)(Nc1cccc(-n2cnnn2)c1)c1cnc(Cl)c(Cl)c1 34.6%, c1ccc(-c2cc3c(NCC4COc5ccccc5O4)ncnc3s2)cc1 (stereo unspecified) 31.8%, CC1CN(C(=O)CCC(=O)NCc2cccnc2)c2ccccc2O1 (stereo unspecified) 35.5%, COc1ccc(C2CC(=O)Oc3ccc(C(C)(C)C)cc32)cc1 (stereo unspecified) 40.2%, O=C(CCNS(=O)(=O)c1ccccc1)NCCSc1ccc(Br)cc1 45.1%, CC(C)(C)C(=O)OCc1nc(-c2ccc(O)c(O)c2)cs1 93.7%, O=C(Nc1cccc(-c2nnc(-c3ccccc3)o2)c1)C1CCCO1 (stereo unspecified) 63%, O=C(CCCNS(=O)(=O)c1cccc2nsnc12)NCCN1CCN(c2ccccc2F)CC1 78.8%, O=C(CN1C(=O)c2cccnc2Oc2ccc(Cl)cc21)Nc1ccc(F)cc1 32.7%, O=C(COC(=O)CCCSc1nc2ccccc2[nH]1)Nc1ccc(Oc2ccccc2)cc1 38.2%, Cc1ccc(N2C(=O)C3C4C=CC(CC4)C3C2=O)cc1Br (stereo unspecified) 54.9%, Cc1ccc(OCC(O)CN2CCN(CC(O)COc3ccc(C)cc3Cl)CC2)c(Cl)c1 (stereo unspecified) 78.4%, COC(=O)c1c(C)[nH]c(C(=O)/C=C/c2ccc(Cl)cc2)c1C 40.8%, CCC(C)[C@H]1COCCS(=O)(=O)N1Cc1ccc(C)cc1 (stereo partly specified) 36.6%, O=C(c1ccccc1)c1ccc(OCC(O)CN2CCCC2)cc1 (stereo unspecified) 71.8%, CC(=O)Nc1ccc(S(=O)(=O)Oc2ccc(/C=N/N=C3/NC(=O)C(CC(=O)O)S3)cc2)cc1 (stereo unspecified) 35.4%, O=C(C[n+]1ccc2c(c1)nnn2-c1ccccc1)c1ccc(Cl)cc1 35.8%, CC(C)CCN1CCN(Cc2cn[nH]c2C2CCCCC2)CC1CCO (stereo unspecified) 56.2%

inhibition, inactive:
CCOC(=O)C1CCN(C(=O)Cn2nc(C)c3c(C)n(-c4ccccc4)nc3c2=O)CC1 2.33%, CCC1(C)NC(=O)N(CC(=O)N2CCN(c3cccc(Cl)c3)CC2)C1=O (stereo unspecified) 22.3%, COc1cc2c(cc1OC)CN(C(C)C(=O)Nc1cccc(S(=O)(=O)N3CCOCC3)c1)CC2 (stereo unspecified) 15.6%, COc1ccc(C2CC(c3cccs3)=NN2C(=O)CSc2nncs2)cc1OC (stereo unspecified) -4.05%, CCOC(=O)c1ccc(NC(=O)C2CC(=O)N(c3ccc4c(c3)OCCO4)C2)cc1 (stereo unspecified) 6.09%, Cc1ccc(C(=O)NNC(=O)c2ccc3c(c2)OCCO3)cc1 20.3%, CC(=O)c1sc(NC(=O)CCN2C(=O)C3CC=CCC3C2=O)nc1-c1ccccc1 (stereo unspecified) -8.46%, COC(=O)c1cc(S(=O)(=O)NCC2CCN(Cc3ccc(Cl)cc3)CC2)cn1C -3.52%, CC(=O)N(CC1CCCO1)C1(C(=O)NC2CCCC2)CCCCC1 (stereo unspecified) -1.19%, COc1ccc(C)cc1NC(=O)c1cc(-c2ccccc2)nc2c1cnn2C(C)C 5.18%, Cc1nn(CC(=O)N2CCCCC2)c(=O)c2nn(-c3ccccc3)c(C)c12 20.3%, CCc1ccc(NC(=O)Cn2ncn3c(cc4ccccc43)c2=O)cc1 12.2%, COc1cc(OC)c(N2CC(C(=O)Nc3cc(Cl)ccc3N3CCOCC3)CC2=O)cc1Cl (stereo unspecified) -13.1%, COc1ccc(S(=O)(=O)N(CC(=O)N/N=C/c2ccccc2C(=O)O)c2ccccc2OC)cc1 1.95%, CCOC(=O)C1CCCN(C(=O)c2ccc(C)c(S(=O)(=O)N3CCCCC3)c2)C1 (stereo unspecified) -2.03%, CC(C)(C)OC(=O)N/N=C/c1cn(-c2ccccc2)nc1-c1cccnc1 -2.64%, N/C(=N\OC(=O)N1c2ccccc2Sc2ccccc21)c1ccc(Br)cc1 -13.7%, Cc1ccc(C)c(N2CCN(C(=O)CCCCn3c(=O)[nH]c4ccccc4c3=O)CC2)c1 -2.01%, O=C(CNS(=O)(=O)c1ccc2c(c1)OCCCO2)N1CCN(c2ccc(F)cc2)CC1 -12.5%, S=C(Nc1cccc(Cl)c1)Nc1ccc2c(c1)OCCO2 3.88%, CCc1ccc(OCC(O)CN2CCN(CCO)CC2)cc1 (stereo unspecified) -7.21%, CC(=O)Nc1ccc(S(=O)(=O)N(CCc2ccccc2)CC(=O)N/N=C/c2ccc(C(=O)O)cc2)cc1 10.8%, O=C(COC(=O)CNC(=O)C1CCCCC1)Nc1cccc(F)c1 -2.8%, CC(C)OP(=O)(OC(C)C)C(Nc1ccccc1)c1cccc([N+](=O)[O-])c1 (stereo unspecified) 4.68%, CCc1nnc(NC(=O)c2cc(S(=O)(=O)N3CCCCC3)ccc2C)s1 -4.7%, Cc1ccc(S(=O)(=O)N(C)C)cc1NC(=O)c1ccc(-n2cncn2)c([N+](=O)[O-])c1 2.81%, COc1cc(CN2CCCN(C)CC2)c([N+](=O)[O-])cc1OC 24.2%, CC(=O)NCC(=O)N(Cc1ccco1)C1(C(=O)NC2CCCC2)CCCCC1 22.2%, Cc1cc(C(=O)COc2ccccc2Cl)c(C)n1C1CC1 -29.6%, O=C(CSc1nc2ccccc2c(=O)n1CCCO)NC1CC1 -4.48%, CN(C)S(=O)(=O)c1ccc(Cl)c(NC(=O)COC(=O)CC(NC(N)=O)c2ccc(Cl)cc2)c1 (stereo unspecified) 8.54%, COc1ccccc1N1CC(O)=C(c2nc3ccccc3s2)C1=N 16.1%, Cc1ccc(NC(=O)COc2coc(CN3CCc4ccccc4C3)cc2=O)cc1Cl -2.55%, Cc1cccc(C(=O)NCc2nnc(SC(C)C(=O)Nc3nnc(C)s3)n2C)c1 (stereo unspecified) 8.11%, COc1ccc(N2CCN(C(=O)COC(=O)c3cccc(S(=O)(=O)Nc4ccccc4OC)c3)CC2)cc1 3.16%, COc1cccc2c(=O)n(CC(=O)N3CCCCCC3)ccc12 5.43%, O=C(Nc1ccncc1)c1ccc([N+](=O)[O-])cc1Cl 0.87%, CCOC(=O)c1nnn(-c2nonc2OC)c1-c1ccccc1 1.66%, CCn1c(SCC(=O)NCC2CCCO2)nc2ccccc21 (stereo unspecified) -20.8%, CN(c1cccc(NC(=O)Nc2ccc(Cl)cc2)c1)S(C)(=O)=O 4.52%, COc1ccc(CC(=O)OC(C)C(=O)Nc2ccc(S(N)(=O)=O)cc2)cc1 (stereo unspecified) -2.4%, Cc1ccc(NC(=O)NC(=O)c2ccccc2)cc1F -2%, CCCN(CC(=O)NC(=O)NC1CCCCC1)CC(=O)Nc1cc(Cl)ccc1Cl -13.3%, O=C(NNC(=S)NCc1ccco1)C(c1ccccc1)c1ccccc1 -2.47%, Cc1ccc2cc(CCNC(=O)c3ccc4c(c3)OCO4)c(=O)[nH]c2c1 -22%, CCOC(=O)c1cc(-c2ccccc2C)n(Cc2cc(C)no2)n1 9.49%, CCOC(=O)c1ccccc1NC(=O)COC(=O)C(Cc1c[nH]c2ccccc12)NC(C)=O (stereo unspecified) -6.93%, Clc1nc(NC2CCCC2)nc(N2CCOCC2)n1 -9.32%, Cc1n[nH]c(=O)c2c(NC(=O)CSc3cc(Cl)ccc3Cl)oc(C)c12 10%, COC(=O)c1ccc(NS(=O)(=O)c2cc3c4c(c2)C(C)C(=O)N4CCC3)cc1 (stereo unspecified) 4.01%, Cc1cccc(CN2CCC(CNC(=O)Nc3ccc(F)c(Cl)c3)CC2)c1 -7.23%, CCN(C(=O)COC(=O)c1c(NC(C)=O)sc(C)c1C)C1CCS(=O)(=O)C1 (stereo unspecified) 9.33%, CC(=O)Nc1cccc(C(=O)OCC(=O)c2ccc3c(c2)OCO3)c1 13.5%, COc1ccc(CC2(CO)CCN(Cc3cnn(C)c3)CC2)cc1 -4.17%, O=C(Nc1ccc(-c2nnc(-c3ccccc3)o2)cc1)C1CCCO1 (stereo unspecified) -12.9%, COc1ccc(N(CCC(=O)NCCc2ccccc2)S(=O)(=O)c2ccc(C)cc2C)cc1 -18.2%, CCCCn1c(N)c(N(CCC(C)C)C(=O)COC(=O)c2ccc(CC)cc2)c(=O)[nH]c1=O -24%, CSc1ccccc1NC(=O)COC(=O)CCCOc1ccc(C)cc1 5.07%, CN(CC(=O)Nc1ccc(Cl)c(C(F)(F)F)c1)C(=O)CCC(=O)c1ccccc1 5.01%, Cc1cccc(NC(=O)CCN2CC(C)CC(C)C2)c1 (stereo unspecified) 4.5%, COc1ccc(CC(=O)Nc2c3c(nn2-c2cccc(Cl)c2)CS(=O)C3)cc1 (stereo unspecified) -9.37%, C=CCc1ccccc1OCC(O)CN1CCN(CCO)CC1 (stereo unspecified) -21.6%, CC(C)(C)SCCNC(=O)c1cccc([N+](=O)[O-])c1 7.44%, COC(=O)c1ccc(CSc2nnc(N)s2)o1 -17.4%, CCC(C(=O)OCC(=O)Nc1c(Cl)cc(Cl)cc1Cl)c1ccccc1 (stereo unspecified) -3.7%, Cc1ccc(S(=O)(=O)N2CCCCC2)cc1NC(=O)c1cccnc1 1.41%, Cc1nn(Cc2ccccc2)c(C)c1C(=O)N1CCN(CC(=O)Nc2ccccc2Cl)CC1 0.422%, Cc1ccc(S(=O)(=O)N2[C@@H](c3ccccc3F)C(C(=O)O)=CC[C@H]2c2ccc(Cl)cc2)cc1 16%, O=C(COc1ccccc1F)NC1CC1 -13.9%, CCCc1nnc(NC(=O)c2cc(OC)cc(OC)c2)s1 -9.73%, COc1cccc(N2CC(C(=O)Nc3c(C)cccc3C)CC2=O)c1 (stereo unspecified) -21.9%, Cc1ccc(-c2nn(-c3ccccc3)cc2C(=O)NCCCN2CCCC2=O)cc1 -11.6%
